Experimental data taken from PubChem BioAssay AID1159580 (chemical genetic matrix, 2015).
The campaign covered roughly 5,500 compounds. About 2,000 (36%) were called active. Inconclusive results (about 18%) are left out. No stated cut-off is given here; in the data, active means normalized growth mostly below about 0.91 (no sharp cut-off); inconclusive means no clear call, values can overlap the other calls; inactive means mostly above about 0.92. This is one part of the list.

Assay: chemical genetic growth profiling, strain panel (AID 1159580);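 further: tested at 20 µM; growth read once vehicle control cultures reached saturation at 30 °C; 1 = growth at the plate median or of vehicle wells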
Details: S. cerevisiae deletion strains, growth OD
[1] = locus YHR030C, strain SLT2, stronger effect = lower value
[2] = locus YHR079C, strain IRE1, stronger effect = lower value
[3] = locus YJL095W, strain BCK1, stronger effect = lower value
[4] = locus YJR066W, strain TOR1, stronger effect = lower value
[5] = locus YLR113W, strain HOG1, stronger effect = lower value
[6] = locus YNL183C, strain NPR1, stronger effect = lower value
[7] = locus YOR231W, strain MKK1, stronger effect = lower value
[8] = locus YPL256C, strain CLN2, stronger effect = lower value

Measured: normalized growth

CC(=O)OCC(=O)[C@@]1(O)CCC2C3CCC4=CC(=O)C=C[C@]4(C)[C@@]3(F)[C@@H](O)C[C@@]21C (some centres not stated)
inactive: [1] 1.07 | [2] 1.07 | [3] 1.01 | [4] 1 | [5] 0.999 | [6] 0.993 | [7] 1.05 | [8] 1.06

O=C(/C=C/C(=O)Oc1ccccc1C(=O)O)Oc1ccccc1C(=O)O
inactive: locus YAL021C, strain ccr4, stronger effect = lower value 0.961 | locus YAL026C, strain drs2, stronger effect = lower value 0.988 | locus YAL030W, strain snc1, stronger effect = lower value 0.992 | locus YBL061C, strain skt5, stronger effect = lower value 0.983 | locus YBR009C, strain hhf1, stronger effect = lower value 0.991 | locus YBR023C, strain chs3, stronger effect = lower value 0.994 | locus YBR171W, strain sec66, stronger effect = lower value 0.962 | locus YBR231C, strain swc5, stronger effect = lower value 0.984 | locus YBR279W, strain paf1, stronger effect = lower value 0.978 | locus YCL011C, strain gbp2, stronger effect = lower value 0.989 | locus YCL016C, strain dcc1, stronger effect = lower value 0.971 | locus YCL061C, strain MRC1, stronger effect = lower value 0.995 | locus YCL069W, strain vba3, stronger effect = lower value 0.99 | locus YCR088W, strain abp1, stronger effect = lower value 0.987 | locus YDL005C, strain med2, stronger effect = lower value 0.976 | locus YDL040C, strain nat1, stronger effect = lower value 0.992 | locus YDR001C, strain nth1, stronger effect = lower value 0.972 | locus YDR069C, strain doa4, stronger effect = lower value 0.98 | locus YDR137W, strain rgp1, stronger effect = lower value 0.969 | locus YDR159W, strain sac3, stronger effect = lower value 0.971 | locus YDR195W, strain ref2 0.976 | locus YDR297W, strain sur2, stronger effect = lower value 0.987 | locus YDR334W, strain swr1, stronger effect = lower value 0.99 | locus YDR335W, strain msn5, stronger effect = lower value 0.986 | locus YDR392W, strain spt3, stronger effect = lower value 0.995 | locus YEL003W, strain gim4, stronger effect = lower value 0.995 | locus YEL037C, strain rad23, stronger effect = lower value 0.998 | locus YEL061C, strain CIN8 (second series), stronger effect = lower value 0.981 | locus YER015W, strain faa2, stronger effect = lower value 0.992 | locus YER016W, strain bim1, stronger effect = lower value 0.971 | locus YER111C, strain swi4, stronger effect = lower value 0.975 | locus YER155C, strain BEM2 (second series), stronger effect = lower value 0.998 | locus YFR010W, strain ubp6, stronger effect = lower value 0.991 | locus YGL167C, strain pmr1, stronger effect = lower value 0.976 | locus YGL173C, strain kem1, stronger effect = lower value 1 | locus YGL227W, strain vid30, stronger effect = lower value 0.962 | locus YGL240W, strain doc1, stronger effect = lower value 0.984 | locus YGL253W, strain hxk2, stronger effect = lower value 0.995 | locus YHR013C, strain ard1, stronger effect = lower value 0.984 | locus YHR027C, strain rpn1, stronger effect = lower value 0.979 | [1] 1.01 | [2] 1.02 | locus YHR142W, strain chs7, stronger effect = lower value 0.974 | locus YJL092W, strain hpr5, stronger effect = lower value 0.989 | locus YJL095W, strain BCK1 (second series), stronger effect = lower value 0.992 | [3] 1.02 | locus YJL115W, strain asf1, stronger effect = lower value 0.968 | locus YJL129C, strain trk1, stronger effect = lower value 0.964 | locus YJL154C, strain vps35, stronger effect = lower value 0.996 | locus YJL164C, strain tpk1, stronger effect = lower value 0.99 | locus YJL166W, strain qcr8, stronger effect = lower value 0.997 | [4] 0.975 | locus YKL160W, strain elf1, stronger effect = lower value 0.981 | locus YKR026C, strain gcn3, stronger effect = lower value 0.968 | locus YKR091W, strain srl3, stronger effect = lower value 0.978 | locus YLL001W, strain dnm1, stronger effect = lower value 0.999 | locus YLL026W, stronger effect = lower value 0.961 | locus YLL041C, strain sdh2, stronger effect = lower value 0.987 | locus YLR027C, strain aat2, stronger effect = lower value 0.985 | [5] 0.987 | locus YLR221C, strain rsa3, stronger effect = lower value 1 | locus YLR258W, strain gsy2, stronger effect = lower value 0.988 | locus YLR262C, strain YPT6 (second series), stronger effect = lower value 0.996 | locus YLR320W, strain mms22, stronger effect = lower value 1.01 | locus YLR342W, strain FKS1, stronger effect = lower value 0.983 | locus YLR357W, strain rsc2, stronger effect = lower value 0.987 | locus YLR370C, strain arc18, stronger effect = lower value 0.994 | locus YLR384C, strain iki3, stronger effect = lower value 0.976 | locus YML120C, strain ndi1, stronger effect = lower value 0.974 | locus YMR058W, strain fet3, stronger effect = lower value 0.984 | locus YMR125W, strain sto1, stronger effect = lower value 0.967 | locus YMR129W, stronger effect = lower value 0.973 | locus YMR205C, strain PFK2, stronger effect = lower value 0.964 | locus YMR231W, strain pep5, stronger effect = lower value 0.979 | locus YNL071W, strain lat1, stronger effect = lower value 1 | [6] 0.976 | locus YNL209W, strain ssb2, stronger effect = lower value 0.971 | locus YNL248C, strain rpa49, stronger effect = lower value 0.985 | locus YNL322C, strain KRE1 (second series), stronger effect = lower value 0.93 | locus YNR049C, strain mso1, stronger effect = lower value 0.985 | locus YOR001W, strain rrp6, stronger effect = lower value 1 | locus YOR070C, strain gyp1, stronger effect = lower value 0.978 | locus YOR080W, strain dia2, stronger effect = lower value 0.98 | locus YOR083W, strain WHI5, stronger effect = lower value 0.935 | locus YOR106W, strain vam3, stronger effect = lower value 0.953 | [7] 1.01 | locus YOR265W, strain rbl2, stronger effect = lower value 0.979 | locus YOR270C, strain vph1, stronger effect = lower value 1.02 | locus YOR290C, strain snf2, stronger effect = lower value 0.98 | locus YPL051W, strain arl3, stronger effect = lower value 0.984 | locus YPL078C, strain atp4, stronger effect = lower value 0.984 | locus YPL106C, strain sse1, stronger effect = lower value 0.973 | locus YPL240C, strain hsp82, stronger effect = lower value 0.968 | [8] 1
